Experimental data as given in PubChem BioAssay (EPA / NIEHS).
Several values for one entry are separate records, joined by “and”; a condition that tells them apart may be missing. Equal values may be shown once. Inconclusive results are not listed. Some compounds were tested as several samples or in several runs, with calls that do not always agree. Activity calls are given as the source filed them. How the source made its calls, unless noted: active means hit-call score of the fitted dose curve at least 0.9, where 1 is the maximum; inconclusive means response in the unintended direction; inactive means score below 0.9.

Key:
[1] = target: Estrogen receptor (Homo sapiens) (UniProt P03372); assay: OT_ERa_GFPERaERE_0480: Odyssey Thera (OT) 8-hour HeLa Transcription Induction Assay for Estrogen Receptor (AID 2283381; active means hit-call score of the fitted dose curve at least 0.9, where 1 is the maximum; inactive means score below 0.9)
Summary of the method: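 An 8 h HeLa transcription-induction format with a GFP reporter under ERE control, read by fluorescence microscopy; single endpoint fitted positively with DMSO as baseline.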

[2] = target: Estrogen receptor (Homo sapiens) (UniProt P03372); assay: OT_ERa_GFPERaERE_0120: Odyssey Thera (OT) 2-hour HeLa Transcription Induction Assay for Estrogen Receptor (AID 2283382)
Summary of the method: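 Two-hour compound treatment of HeLa cells preceded microscopy imaging of an inducible fluorescent reporter. Image-based quantification gave one endpoint, analysed for signal increase relative to DMSO controls.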

[3] = target: Bile acid receptor (Homo sapiens) (UniProt Q96RI1); assay: OT_FXR_FXRSRC1_0480: Odyssey Thera (OT) 8-hour HEK293T Protein-Complementation Assay for Farnesoid X receptor/SRC-1 Co-activator (AID 2283383)
Summary of the method: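 Readings were taken 8 h after dosing HEK293T cells in a split-reporter complementation format pairing FXR with SRC-1. Increased fluorescence relative to DMSO-treated wells defined activity.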

[4] = target: Bile acid receptor (Homo sapiens) (UniProt Q96RI1); assay: OT_FXR_FXRSRC1_1440: Odyssey Thera (OT) 24-hour HEK293T Protein-Complementation Assay for Farnesoid X receptor/SRC-1 Co-activator (AID 2283384)
Summary of the method: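 Single endpoint, analysed for increased fluorescence against DMSO controls. HEK293T cells carrying FXR and SRC-1 linked to complementary reporter halves were exposed to chemicals for 24 h before reading.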

[5] = target: Peroxisome proliferator-activated receptor gamma (Homo sapiens) (UniProt P37231); assay: OT_PPARg_PPARgSRC1_0480: Odyssey Thera (OT) 8-hour Protein-Complementation Assay for Peroxisome Proliferator-activated Receptor Gamma / SRC-1 Co-activator (AID 2283387);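 further: nuclear to cytoplasmic split Venus YFP fluorescence ratio reporting PPARg SRC-1 interaction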
Summary of the method: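 Split-YFP (IFP1/IFP2) PPARg/SRC-1 reporter, HEK293T, 37 °C, 5% CO2; 8 h compound; formaldehyde fix + Draq5; high-content imaging, N/C ratio, ≥350 cells/image, positive direction vs DMSO.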

[6] = target: Peroxisome proliferator-activated receptor gamma (Homo sapiens) (UniProt P37231); assay: OT_PPARg_PPARgSRC1_1440: Odyssey Thera (OT) 24-hour Protein-Complementation Assay for Peroxisome Proliferator-activated Receptor Gamma/ SRC-1 Co-activator (AID 2283388);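 further: nuclear to cytoplasmic ratio of reconstituted Venus YFP fluorescence in fixed imaged cells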
Summary of the method: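 Protein-fragment complementation between PPARg and coactivator SRC-1 was measured by fluorescence imaging in transiently transfected HEK293T cells after 24 h treatment. Signal was quantified as N/C ratio in the 488 nm channel, with DMSO as negative control.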

[7] = target: Agonist Androgen Response Element (ARE), AR (gene 367) (UniProt P10275); assay: OT_AR_ARELUC_AG_1440: Odyssey Thera (OT) 24-hour CHO-K1 Luciferase Assay for Agonist Androgen Response Element (ARE) (AID 2283379)
Summary of the method: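 Gain-of-signal reporter endpoint: cells (CHO-K1, hamster) are treated 24 h, luciferin/ATP reagent added, and luminescence compared with DMSO baseline.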

[8] = target: Retinoic acid receptor RXR-alpha (Homo sapiens) (UniProt P19793); assay: OT_NURR1_NURR1RXRa_0480: Odyssey Thera (OT) 8-hour HEK293T Protein Complementation Assay for Nurr1/retinoid X receptor (RXR) (AID 2283385)
Summary of the method: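 Gain in fluorescent complementation signal over DMSO, measured 8 hours after chemical dosing of human kidney HEK293T cells, indicated enhanced Nurr1–RXRα association.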

[9] = target: Retinoic acid receptor RXR-alpha (Homo sapiens) (UniProt P19793); assay: OT_NURR1_NURR1RXRa_1440: Odyssey Thera (OT) 24-hour HEK293T Protein Complementation Assay for Nurr1/retinoid X receptor (RXR) (AID 2283386)
Summary of the method: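 Cell-based binding reporter: HEK293T cells, 24 h exposure, fluorescence-detected fragment complementation, DMSO as baseline.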

[10] = target: Estrogen receptor beta (Homo sapiens) (UniProt Q92731); assay: OT_ER_ERbERb_1440: Odyssey Thera (OT) 24-hour HEK293T Protein-Complementation Assay for Estrogen Receptor-beta/-beta Homodimer (AID 2283380);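 further: scored as signal increase over DMSO baseline for both agonists and antagonists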
Summary of the method: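 HEK293T cells stably expressing ER beta LBD (aa 310-547) homodimer fragment-complementation reporter, dosed 24 h. Cells formaldehyde-fixed, Draq5-stained; gain in nuclear (agonist) or nuclear plus cytoplasmic (antagonist) fluorescence versus DMSO read by laser scanning cytometry.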

Measured: AC50

Sequence of Retinoic acid receptor RXR-alpha (Homo sapiens) (P19793 whole entry, looked up, the tested form may be a part): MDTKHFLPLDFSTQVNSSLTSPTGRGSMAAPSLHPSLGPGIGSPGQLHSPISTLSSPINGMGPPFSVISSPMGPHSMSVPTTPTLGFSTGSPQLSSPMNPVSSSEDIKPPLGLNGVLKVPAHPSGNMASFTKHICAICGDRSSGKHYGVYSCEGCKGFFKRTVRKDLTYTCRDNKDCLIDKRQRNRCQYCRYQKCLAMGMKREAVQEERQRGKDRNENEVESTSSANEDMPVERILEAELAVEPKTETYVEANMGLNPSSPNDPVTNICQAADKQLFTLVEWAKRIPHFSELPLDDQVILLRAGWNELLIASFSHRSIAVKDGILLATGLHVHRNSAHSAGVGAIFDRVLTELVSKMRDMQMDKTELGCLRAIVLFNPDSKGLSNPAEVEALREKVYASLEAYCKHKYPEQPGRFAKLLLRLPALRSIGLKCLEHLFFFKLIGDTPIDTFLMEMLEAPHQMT
Sequence of Estrogen receptor beta (Homo sapiens) (Q92731 whole entry, looked up, the tested form may be a part): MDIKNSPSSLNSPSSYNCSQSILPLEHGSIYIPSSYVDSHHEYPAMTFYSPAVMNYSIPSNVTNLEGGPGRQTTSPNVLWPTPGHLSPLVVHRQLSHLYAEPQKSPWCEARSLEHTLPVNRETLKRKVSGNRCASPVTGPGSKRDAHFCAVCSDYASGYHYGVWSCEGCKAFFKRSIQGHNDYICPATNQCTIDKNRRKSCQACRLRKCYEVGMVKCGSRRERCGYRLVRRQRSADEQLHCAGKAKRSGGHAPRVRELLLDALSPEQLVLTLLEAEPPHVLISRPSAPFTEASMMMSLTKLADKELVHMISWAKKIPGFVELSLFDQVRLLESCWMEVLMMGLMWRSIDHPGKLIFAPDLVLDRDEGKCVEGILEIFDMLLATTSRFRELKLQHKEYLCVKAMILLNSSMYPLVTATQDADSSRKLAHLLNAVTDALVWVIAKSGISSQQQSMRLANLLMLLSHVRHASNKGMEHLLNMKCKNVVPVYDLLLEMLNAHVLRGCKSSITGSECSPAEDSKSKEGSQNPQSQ
Sequence of Estrogen receptor (Homo sapiens) (P03372 whole entry, looked up): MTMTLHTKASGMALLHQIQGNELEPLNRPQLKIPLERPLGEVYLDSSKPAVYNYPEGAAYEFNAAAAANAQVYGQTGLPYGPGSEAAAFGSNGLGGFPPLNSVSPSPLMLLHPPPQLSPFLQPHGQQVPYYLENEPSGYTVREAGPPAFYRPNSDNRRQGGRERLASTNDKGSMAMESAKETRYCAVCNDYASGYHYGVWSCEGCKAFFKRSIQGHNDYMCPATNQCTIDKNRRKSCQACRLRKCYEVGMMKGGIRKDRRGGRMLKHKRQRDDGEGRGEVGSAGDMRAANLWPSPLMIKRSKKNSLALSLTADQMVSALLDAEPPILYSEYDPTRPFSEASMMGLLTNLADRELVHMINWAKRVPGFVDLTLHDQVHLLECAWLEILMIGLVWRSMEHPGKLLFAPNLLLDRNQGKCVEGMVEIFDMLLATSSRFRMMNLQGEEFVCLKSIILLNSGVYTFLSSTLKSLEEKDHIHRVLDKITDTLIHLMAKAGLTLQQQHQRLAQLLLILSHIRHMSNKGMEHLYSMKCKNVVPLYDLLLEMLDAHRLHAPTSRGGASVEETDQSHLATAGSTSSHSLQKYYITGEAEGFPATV
Sequence of Peroxisome proliferator-activated receptor gamma (Homo sapiens) (P37231 whole entry, looked up, the tested form may be a part): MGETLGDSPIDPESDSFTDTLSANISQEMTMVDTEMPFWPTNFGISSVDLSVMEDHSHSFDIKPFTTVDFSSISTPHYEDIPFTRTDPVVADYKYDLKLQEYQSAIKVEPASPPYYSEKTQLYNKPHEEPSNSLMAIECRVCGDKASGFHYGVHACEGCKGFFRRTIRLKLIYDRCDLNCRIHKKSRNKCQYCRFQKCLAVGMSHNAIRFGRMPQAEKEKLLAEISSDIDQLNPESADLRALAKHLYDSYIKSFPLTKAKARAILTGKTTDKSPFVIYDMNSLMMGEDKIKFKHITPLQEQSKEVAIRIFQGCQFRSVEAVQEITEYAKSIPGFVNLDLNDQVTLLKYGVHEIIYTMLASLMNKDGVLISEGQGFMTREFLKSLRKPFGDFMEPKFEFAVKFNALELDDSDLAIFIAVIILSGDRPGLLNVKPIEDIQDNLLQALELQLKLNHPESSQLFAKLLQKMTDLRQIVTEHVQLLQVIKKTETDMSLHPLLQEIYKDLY
Sequence of Agonist Androgen Response Element (ARE), AR (gene 367) (P10275 whole entry, looked up): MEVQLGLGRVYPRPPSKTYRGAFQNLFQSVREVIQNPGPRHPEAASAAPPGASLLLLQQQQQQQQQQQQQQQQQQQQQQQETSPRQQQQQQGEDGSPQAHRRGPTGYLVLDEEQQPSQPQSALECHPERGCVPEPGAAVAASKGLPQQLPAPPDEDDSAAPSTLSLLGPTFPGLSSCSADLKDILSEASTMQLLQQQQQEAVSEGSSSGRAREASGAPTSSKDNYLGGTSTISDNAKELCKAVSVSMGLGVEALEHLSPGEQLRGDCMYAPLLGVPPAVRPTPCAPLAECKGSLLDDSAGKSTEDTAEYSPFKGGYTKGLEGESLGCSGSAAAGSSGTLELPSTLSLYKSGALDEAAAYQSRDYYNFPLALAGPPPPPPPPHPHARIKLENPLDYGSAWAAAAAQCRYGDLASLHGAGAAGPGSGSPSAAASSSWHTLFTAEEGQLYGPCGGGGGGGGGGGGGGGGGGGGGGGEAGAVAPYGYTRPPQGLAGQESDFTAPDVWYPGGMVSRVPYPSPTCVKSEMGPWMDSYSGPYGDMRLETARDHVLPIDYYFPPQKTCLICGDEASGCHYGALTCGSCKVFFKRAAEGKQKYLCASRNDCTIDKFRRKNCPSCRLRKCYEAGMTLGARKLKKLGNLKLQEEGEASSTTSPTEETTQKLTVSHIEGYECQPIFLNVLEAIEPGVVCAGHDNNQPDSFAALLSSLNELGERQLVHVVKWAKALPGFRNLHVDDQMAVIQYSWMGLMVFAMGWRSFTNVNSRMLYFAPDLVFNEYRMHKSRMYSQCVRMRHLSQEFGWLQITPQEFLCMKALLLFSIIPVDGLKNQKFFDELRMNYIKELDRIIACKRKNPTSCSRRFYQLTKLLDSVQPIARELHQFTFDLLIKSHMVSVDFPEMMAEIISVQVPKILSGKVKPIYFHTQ
Sequence of Bile acid receptor (Homo sapiens) (Q96RI1 whole entry, looked up): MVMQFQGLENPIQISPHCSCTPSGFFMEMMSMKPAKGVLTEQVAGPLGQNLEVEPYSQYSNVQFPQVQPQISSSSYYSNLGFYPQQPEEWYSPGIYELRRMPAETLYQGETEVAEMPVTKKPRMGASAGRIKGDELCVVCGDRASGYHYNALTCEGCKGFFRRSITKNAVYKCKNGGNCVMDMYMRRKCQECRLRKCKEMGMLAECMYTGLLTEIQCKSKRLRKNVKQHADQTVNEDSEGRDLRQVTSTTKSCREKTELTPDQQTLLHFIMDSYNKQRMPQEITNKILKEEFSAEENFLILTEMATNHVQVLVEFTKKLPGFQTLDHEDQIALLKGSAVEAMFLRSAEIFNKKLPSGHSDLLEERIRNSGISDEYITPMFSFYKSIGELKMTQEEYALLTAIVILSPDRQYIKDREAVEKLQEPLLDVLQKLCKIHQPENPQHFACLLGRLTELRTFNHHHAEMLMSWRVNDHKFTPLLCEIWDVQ

CC(C)(C)CC(C)(C)c1ccc(O)c(-n2nc3ccccc3n2)c1
inactive: [1] | [2] | [5] | [6]
active: [3] 35.7 µM | [4] 34.5 µM

NC(=O)N1C(=O)C(C(=O)c2cc(Cl)cs2)c2cc(F)c(Cl)cc21 (stereo not given)
active: [4] 81.9 µM
inactive: [7] | [1] | [3] | [6]

CC[C@H](c1ccc(O)cc1)[C@@H](CC)c1ccc(O)cc1
inactive: [7] | [3] | [4] | [8] | [9] | [5] | [6]
active: [3] 50 µM and 65.7 µM | [4] 24.5 µM and 31.9 µM

Oc1cc2ccccc2c2ccccc12
active: [1] 28.9 µM
inactive: [7] | [2] | [5] | [6]

O=C(O)c1ccccc1C(c1ccc(O)cc1)c1ccc(O)cc1
inactive: [7] | [1] | [6]
active: [7] 1.95 µM

OCCC(F)(F)C(F)(F)C(F)(F)C(F)(F)C(F)(F)C(F)(F)F
active: [2] 11.6 µM
not listed: [7] | [8] | [10]
inactive: all other assays above

CCN(CC)CCNc1ccc(CNC=O)c2sc3ccc(OC)cc3c(=O)c12
inactive: [10] | [1] | [6]
active: [2] 20.2 µM | [3] 11.6 µM | [4] 11.9 µM

CCCCC(CC)COC(=O)CCCCC(=O)OCc1ccccc1 (stereo not given)
inactive: [10] | [1] | [4] | [8] | [5] | [6]

CC[C@H](C)[C@@H](C(=O)O)n1sc2ccccc2c1=O
inactive: [10] | [1] | [3] | [6]

COCC(C)OCC(C)O (stereo not given)
inactive: [7] | [1] | [4] | [8] | [9] | [6]

CCc1ccc(CCOc2ccc(CC3SC(=O)NC3=O)cc2)nc1 (stereo not given)
active: [8] 53.6 µM and 57.4 µM
inactive: [1] | [2]

NC(=O)N(O)[C@@H]1C=C[C@H](Oc2cccc(Oc3ccc(F)cc3)c2)C1
active: [4] 12.8 µM
inactive: [1] | [2] | [3] | [6]

CC(C)(C)c1cc(C(C)(C)C)c(O)c(C(C)(C)C)c1
inactive: [1] | [5] | [6]
active: [10] 66.3 µM | [3] 81.1 µM | [4] 92.6 µM | [8] 84.3 µM and 77.2 µM

Cc1ccc(S(=O)(=O)O)c(C)c1
inactive: [1] | [2] | [5] | [6]
active: [1] 24 µM

c1ccc2c(c1)ccc1ccccc12
inactive: [7] | [1] | [3] | [4] | [5] | [6]

CCCOC(=O)c1ccc(O)cc1
active: [1] 27.6 µM | [4] 58.5 µM
inactive: [2] | [3] | [9] | [6]

CC(=O)CC(C)(C)O
inactive: [7] | [1] | [3] | [4] | [5] | [6]

C=C(C)C(=O)OCCC(F)(F)C(F)(F)C(F)(F)C(F)(F)C(F)(F)C(F)(F)F
active: [2] 12.5 µM
not listed: [7] | [9] | [10]
inactive: all other assays above

CCc1nn(C2CCCCC2)c2cc(C3(C#N)CCC(C(=O)O)CC3)ccc12 (stereo not given)
active: [3] 23.6 µM | [4] 41.3 µM
inactive: [1] | [2] | [6]

CC(O)C(=O)O (stereo not given)
inactive: [1] | [2] | [3] | [4] | [9]

O=c1c(-c2ccc(O)cc2)coc2cc(O)ccc12
active: [3] 36.7 µM and 37.1 µM | [4] 48.1 µM and 33.8 µM and 30.5 µM
inactive: [7] | [3] | [6]

Cc1cc(CCN2CCN(c3nsc4ccccc34)CC2)cc2c1NC(=O)CC2(C)C
inactive: [7] | [4] | [6]
active: [1] 16.1 µM

Cc1oc(-c2ccccc2)nc1CCOc1ccc(C[C@H](Nc2ccccc2C(=O)c2ccccc2)C(=O)O)cc1
inactive: [7] | [2]
active: [1] 82.9 µM

N#C[C@@H]1CC(F)(F)CN1C(=O)CNC1CC2CCC(C1)N2c1ncccn1 (stereo not given in full)
not listed: [3] | [5]
inactive: all other assays above

CCC(C)(C)C1CCC(O)CC1 (stereo not given)
active: [1] 16.2 µM and 40.9 µM
inactive: [1] | [5] | [6]

CCC(=C(c1ccc(O)cc1)c1ccc(OCCN(C)C)cc1)c1ccccc1
active: [3] 7.35 µM and 7.42 µM and 7.26 µM | [4] 7.46 µM and 7.54 µM and 7.53 µM
inactive: [7] | [3] | [4] | [9] | [5] | [6]

O=C(OCCOCCOC(=O)c1ccccc1)c1ccccc1
inactive: [1] | [2] | [3] | [4] | [6]
